Values without a mark were called inactive. Inconclusive results are not listed. Active and inactive are the calls of the source. Calls come from the whole dose curve; as a rule, active = well fitted inhibition curve with a large enough effect; inconclusive = small, poorly fitted or top-dose-only effect; inactive = flat fitted curve, though single readings scatter.

Sequence of Phospholipid hydroperoxide glutathione peroxidase GPX4 (Homo sapiens) (P36969 whole entry, looked up): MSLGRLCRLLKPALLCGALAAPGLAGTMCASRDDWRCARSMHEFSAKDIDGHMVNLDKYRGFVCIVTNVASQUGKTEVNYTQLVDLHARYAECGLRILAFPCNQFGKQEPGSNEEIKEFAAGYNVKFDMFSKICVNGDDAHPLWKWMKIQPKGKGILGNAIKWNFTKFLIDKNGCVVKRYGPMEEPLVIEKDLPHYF

The first assay deals with Phospholipid hydroperoxide glutathione peroxidase GPX4 (Homo sapiens) (UniProt P36969). Description: Primary qHTS Assay for Inhibitors of Recombinant Selenoprotein Glutathione Peroxidase 4 (GPX4) (AID 1845192). For activity change, negative = inhibition: % is set by controls: 0 for no effect and ±100 for the full control effect. Note: nearly all actives have a fitted effect of over 65% in size. Conditions: recombinant GPX4, GR-coupled NADPH fluorescence, 15 min; series mostly up to 50 µM; activity change, negative = inhibition: at the top concentration. The method in brief:
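NADPH consumption, followed by fluorescence at 340/450 nm between 0 and 15 min, reports GPX4 activity via coupled glutathione reductase (100 nM). Enzyme 200 nM was pre-exposed to compound 30 min; 0.5 mM cumene hydroperoxide and 1 mM GSH served as substrates.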
A general note: In qHTS, concentration-response curves come from the screen itself.
As for `CC(C)[C@H](NC(=O)c1nn(Cc2ccc(F)cc2)c2ccccc12)C(N)=O`, the “activity change, negative = inhibition” value was -4.59%.
For `COC1CCCC(C)OC(=O)Cc2cc(O)cc(O)c2C(=O)C1` (stereo unspecified), the “activity change, negative = inhibition” value is 1.34% [at 27.8 µM].
Take `CN1CCCCC1Cn1cc(C(=O)c2cc([N+](=O)[O-])ccc2I)c2ccccc21` (stereo unspecified): the “activity change, negative = inhibition” value is -17.9%.
As to `COc1cc(C(=O)N2CC[C@@H](O)[C@@H](N)C2)cc2nc(-c3cc4ccccc4n3CC3CC3)n(C)c12`, the “activity change, negative = inhibition” value is -12.6%.
On to `C=C1C(=O)CC2OC2(C)CC2OC(=O)C(=C)C2C(O)C1OC(=O)/C(C)=C\C` (stereo unspecified), for which the “activity change, negative = inhibition” value was -17.6% [at 27.8 µM].
As for `CC12CCC3C(C1)c1c(cc(O)c(C(=O)c4ccccc4)c1OC3(C)C)O2` (stereo unspecified), the “activity change, negative = inhibition” value was -17.1% [at 27.8 µM].
With `CN1C(=O)[C@@H](Cc2c[nH]c3ccccc23)N=C(c2ccccc2F)c2ccccc21`, the “activity change, negative = inhibition” value was -8.67%.
As for `C#C[C@]1(O)CC[C@H]2[C@@H]3CC[C@H]4Cc5nc6nc7ccccc7n6cc5C[C@]4(C)[C@H]3CC[C@@]21C`, the “activity change, negative = inhibition” value is -8.3%.
`CC(C)[C@H]1OC(=O)[C@H](Cc2ccccc2)N(C)C(=O)[C@@H](C(C)C)OC(=O)[C@H](Cc2ccccc2)N(C)C(=O)[C@@H](C(C)C)OC(=O)[C@H](Cc2ccccc2)N(C)C1=O`: the “activity change, negative = inhibition” value was -22.4% [at 15.3 µM].
As for `CCC1C2CC3C4N(C)c5ccccc5C45CC(C2C5O)N3C1O` (stereo unspecified), the “activity change, negative = inhibition” value is 4.93% [at 27.8 µM].
Regarding `COc1cc(O)c2c(c1)CCC[C@@H](O)[C@H](O)C(=O)/C=C\C[C@H](C)OC2=O`, the “activity change, negative = inhibition” value was -13% [at 27.8 µM].
For the compound `CCCCCCC1C(=O)O[C@H](C)[C@H](NC(=O)c2cccc(NC=O)c2O)C(=O)O[C@@H](C)[C@@H]1OC(=O)CC(C)C` (stereo partly specified), the “activity change, negative = inhibition” value was -25.4%.
`C[C@@H]1O[C@@H](OC2CCC3(C=O)C(CCC4C3CCC3(C)C(C5=CC(=O)OC5)C(O)CC43O)C2)[C@H](O)[C@H](O)[C@H]1O[C@@H]1O[C@H](CO)[C@@H](O)[C@H](O)[C@H]1O` (stereo partly specified): the “activity change, negative = inhibition” value is 4.83% [at 15.3 µM].
For `C=C(C)C(=O)O[C@H]1[C@@H]2[C@H](C)C(=O)O[C@@H]2C[C@@H](C)[C@@H]2C=CC(=O)[C@]21C`, the “activity change, negative = inhibition” value is -7.09% [at 27.8 µM].
Consider `CCN1C[C@]2(COC)CC[C@H](O)[C@@]34C5C[C@@H]6[C@@H](OC)C[C@@](OC(C)=O)(C5[C@@H]6OC(C)=O)[C@H]([C@H](OC)C23)[C@@H]14` (stereo partly specified), for which the “activity change, negative = inhibition” value was -1.66% [at 27.8 µM].
For the compound `CC(=O)O[C@H]1C[C@]2(O)[C@@H]3CC[C@@H]4C[C@@H](O)CC[C@]4(C)[C@H]3CC[C@]2(C)[C@H]1c1ccc(=O)oc1`, the “activity change, negative = inhibition” value was -1.32%.
Turning to `CCCCCn1cc(C(=O)Oc2cccc3cccnc23)c2ccccc21`, the “activity change, negative = inhibition” value is -3.52%.
With `CN=C(NS(=O)(=O)c1ccc(Cl)cc1)N1C[C@H](c2ccccc2)C(c2ccc(Cl)cc2)=N1`, the “activity change, negative = inhibition” value is -24%.
Take `COC1CC(O[C@H]2CC[C@@]3(C)C(CCC4C3CC[C@]3(C)C(C5=CC(=O)OC5)CCC43O)C2)OC(C)C1OC1OC(COC2OC(CO)C(O)C(O)C2O)C(O)C(O)C1O` (stereo partly specified): the “activity change, negative = inhibition” value is -3.83% [at 15.3 µM].
With `C=C(C)[C@@]12O[C@@H]1[C@@]1(C)C(=CC2=O)CC[C@@H](OC(C)=O)[C@@H]1C`, the “activity change, negative = inhibition” value was -1.82%.
For `CN1Cc2c(ccc3c2OCO3)[C@@H]2[C@H]1c1cc3c(cc1C[C@@H]2O)OCO3`, the “outcome” value is “inactive [at 27.8 µM]”.
As for `CN(Cc1cccc(-c2ccncc2)c1)C(=O)Oc1ccc(-c2ccc(C(N)=O)cc2)cc1`, the “activity change, negative = inhibition” value is 3.86%.
On the same count and under the same terms, in the case of `CC1=CC2OC3CC(O)[C@](C)([C@@]2(C)C(O)C1=O)[C@]31CO1` (stereo partly specified) it was -5.23%; in that of `CN(C(=O)C(c1ccccc1)c1ccccc1)[C@H](CN1CC[C@H](O)C1)c1ccccc1`, 11.3%; in that of `COC(=O)C12C(=O)C(C)(O)C(=O)C1(C)C(C)=CC1C34CCC(OC3=O)C(C)(C)C4CCC12C` (stereo unspecified), -10.2% [at 27.8 µM].
`CCOc1ccc(Oc2ccc(OCc3cc(F)ccc3F)cc2)c(N)c1`: the “activity change, negative = inhibition” value is 1.71%.
With `Cc1ccc2c(c1)[C@H]1CN(C)CC[C@H]1N2C(=O)CSc1nnnn1-c1ccc(Cl)cc1`, the “activity change, negative = inhibition” value is 1.31%.
Consider `C=C1C2(C)CC3C(C)(O)C4=CC(=O)OC(C)(C)C4=CCC3(C)C13C(=O)OC(C)C3(O)C2=O` (stereo unspecified), for which the “activity change, negative = inhibition” value is -2% [at 27.8 µM].
As for `Fc1cc(F)c2c(c1)C1C=CCC1C(c1cccnc1)N2` (stereo unspecified), the “activity change, negative = inhibition” value is -8.5%.
On to `CCCN(CCC)[C@@H]1CCc2ccc3[nH]c(C#N)cc3c2C1`, for which the “activity change, negative = inhibition” value was 17%.
Regarding `C[C@]12CC[C@H](O)C[C@@H]1CC[C@@H]1[C@@H]2CC[C@]2(C)[C@@H](C3=CC(=O)OC3)CC[C@]12O`, the “activity change, negative = inhibition” value is 0.962% [at 27.8 µM].
Take `c1ccc([C@@H]2C[C@H]2NC2CCNCC2)cc1`: the “activity change, negative = inhibition” value is -27.1%.
On the same count and under the same terms, the result for `CC(=O)OC[C@]12[C@H](OC(C)=O)C(=O)[C@@H]3[C@@H](O)[C@@]14O[C@@]3(C)COC(=O)c1cccnc1[C@@H](C)[C@H](C)C(=O)O[C@@H]([C@H](OC(C)=O)[C@@H]2OC(C)=O)[C@]4(C)O` reads -10.2% [at 15.3 µM]; that for `Cc1c(N[C@@H](c2nnc(-c3ccc(C#N)cc3)o2)[C@H](C)O)ccc(C#N)c1Cl`, -8.99%.
Take `COc1ccc2c(c1)c(CCN(C)C)cn2S(=O)(=O)c1ccccc1`: the “activity change, negative = inhibition” value was 1.82%.

In another assay the target is Luciferin 4-monooxygenase (Photinus pyralis) (UniProt P08659). Description: Primary firefly luciferase (FLuc) qHTS assay for identification of artifact compounds. (AID 1845220).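 Note: plate controls were DMSO vehicle for no effect and no enzyme for full effect; nearly all actives have a fitted effect of over 60% in size.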 Conditions: purified firefly luciferase, luminescence, 5 min; series mostly up to 54.1 µM; activity change, negative = inhibition: at the top concentration. In a few lines:
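FLuc 10 nM; luciferin 10 uM; ATP 10 uM; Tris-acetate pH 7.6, Mg-acetate 10 mM; 15 min RT preincubation; 5 min reaction; luminescence.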
In the case of `CN(C)[C@@H]1C(=O)C(C(N)=O)=C(O)[C@@]2(O)C(=O)C3=C(O)c4c(O)ccc(Cl)c4[C@@](C)(O)C3C[C@@H]12` (stereo partly specified), the “activity change, negative = inhibition” value is -2.44%.

For the origin of these results see PubChem BioAssay (NCATS).
